Test systems include HT29 colon; SNB-75 CNS; SNB-19 CNS; U251 CNS; PC-3 prostate; SK-MEL-5 melanoma; UACC-62 melanoma; LOX IMVI melanoma; SK-MEL-28 melanoma; SK-MEL-2 melanoma.
What all share (test): NCI-60 one-dose screen, 48 h (100 = growth as untreated, 0 = no growth, -100 = all killed)
What all share (details): 10 µM

Each structure is given as a SMILES string. The panel holds about 83,000 compounds, 20% with a hit somewhere; the sample as a whole holds those more often.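 Cell lines were cultured in 96-well plates, exposed to a single compound concentration, and assessed for percent growth 48 hours later.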 Values without a mark were called inactive. The source made the active and inactive calls. Rule for the calls: active = growth percent below 10; inactive = the rest.

`CCCCC(CCCCCC(CCCC)NCc1ccc2c(c1)OCO2)NCc1ccc2c(c1)OCO2` (stereo not drawn): the growth is -100% (active) with HT29 colon; -100% (active) in the experiment on SNB-75 CNS; -100% (active) in the experiment with SNB-19 CNS; -95.3% (active) in the experiment on U251 CNS; -100% (active) in the experiment on PC-3 prostate; -100% (active) in the experiment on SK-MEL-5 melanoma. Also, the growth in the experiment with UACC-62 melanoma was -95.4% (active); in the experiment with LOX IMVI melanoma, -96.8% (active); with SK-MEL-28 melanoma, -100% (active); in the experiment with SK-MEL-2 melanoma, -87.2% (active).
Regarding `FC(F)(F)c1ccc(-c2cnc(-n3cc(COCCN4CCCCC4)nn3)nc2NC2CCCCCC2)cc1`, the growth in the experiment on HT29 colon was -73.1% (active); in the experiment with SNB-75 CNS, 11.5%; in the experiment with SNB-19 CNS it was 84.2%; in the experiment on U251 CNS it was -74.5% (active); with PC-3 prostate, 7.37% (active); with SK-MEL-5 melanoma, -91% (active). In addition, the growth was -79.2% (active) with UACC-62 melanoma, -55.8% (active) with LOX IMVI melanoma and -90.5% (active) in the experiment on SK-MEL-28 melanoma.
Regarding `COc1ccc(S(=O)(=O)NCCCNc2nccc(-c3c(-c4ccc(F)cc4)nc4sccn34)n2)cc1`, the growth in the experiment on HT29 colon was 11%; in the experiment on SNB-75 CNS it was 49.3%; in the experiment with SNB-19 CNS, 99.1%; in the experiment with U251 CNS, 50%; in the experiment on PC-3 prostate, 52.9%; with SK-MEL-5 melanoma, 49.5%. The growth with UACC-62 melanoma is 48.5%; with LOX IMVI melanoma, 40.1%; with SK-MEL-28 melanoma, 73.5%.
As for `Cc1ccc(-c2nc(/C=C3/C(=O)N(C)c4ccc(F)cc43)c3ccccn23)cc1`, the growth is 112% with HT29 colon; 87.4% in the experiment on SNB-75 CNS; 101% in the experiment with SNB-19 CNS; 80.8% in the experiment on U251 CNS; 113% with PC-3 prostate; 95.6% in the experiment with SK-MEL-5 melanoma. For the same molecule, the growth in the experiment with UACC-62 melanoma is 97.8%; with LOX IMVI melanoma it was 95.9%; with SK-MEL-28 melanoma, 108%; in the experiment with SK-MEL-2 melanoma, 115%.
On to `COc1ccc(-c2nn(-c3cccc(NC(=O)Nc4ccc(Cl)c(C(F)(F)F)c4)c3)cc2-c2ccncc2)cc1Cl`, for which the growth in the experiment on HT29 colon was 2.78% (active); in the experiment on SNB-75 CNS, 25.6%; in the experiment on SNB-19 CNS it was 32.2%; in the experiment with U251 CNS, -41.1% (active); in the experiment with PC-3 prostate it was 2.84% (active); in the experiment with SK-MEL-5 melanoma, 14.7%. Also, the growth with UACC-62 melanoma was -2.96% (active); in the experiment on LOX IMVI melanoma, 19.9%; in the experiment with SK-MEL-28 melanoma, 23%.
On to `COc1cc2nc(Nc3cccc(NC(C)=O)c3)nc(N)c2cc1OC`, for which the growth was 111% in the experiment with HT29 colon; 85% in the experiment with SNB-75 CNS; 103% with SNB-19 CNS; 94.7% in the experiment with U251 CNS; 60% with PC-3 prostate; 95.5% in the experiment on SK-MEL-5 melanoma. For the same molecule, the growth in the experiment on UACC-62 melanoma was 91.7%; in the experiment on LOX IMVI melanoma, 86.7%; in the experiment on SK-MEL-28 melanoma, 90.3%.
As to `COc1cccc(C(=O)Nc2ccc(CN3CCc4nc5cc(OC)c(OC)cc5cc43)cc2)c1`, the growth is 16.2% in the experiment on HT29 colon; 49.2% in the experiment with SNB-75 CNS; 69.7% with SNB-19 CNS; 33.9% in the experiment on U251 CNS; 21.7% in the experiment on PC-3 prostate; 50.1% with SK-MEL-5 melanoma. The growth in the experiment on UACC-62 melanoma is 67.3%; in the experiment on LOX IMVI melanoma it was 31.3%; in the experiment with SK-MEL-28 melanoma, 73.2%.
With `COc1cc(/C=N/NC(=O)c2ccccc2Nc2cccc(C(F)(F)F)c2)cc(OC)c1OC`, the growth is 8.62% (active) in the experiment with HT29 colon; 4.15% (active) in the experiment on SNB-75 CNS; 61.4% in the experiment on SNB-19 CNS; -32.1% (active) with U251 CNS; -35.3% (active) with PC-3 prostate; 29.2% with SK-MEL-5 melanoma. The growth with UACC-62 melanoma was 10.3%; with LOX IMVI melanoma, 11.9%; in the experiment on SK-MEL-28 melanoma, 39.3%.
On to `COc1ccc(-c2nn(-c3cccc(NC(=O)Nc4cccc(C(F)(F)F)c4)c3)cc2-c2ccncc2)cc1Cl`, for which the growth is 2.94% (active) with HT29 colon; 21.5% in the experiment with SNB-75 CNS; 37.1% in the experiment with SNB-19 CNS; -25.2% (active) in the experiment with U251 CNS; 3.59% (active) in the experiment with PC-3 prostate; 2.68% (active) in the experiment on SK-MEL-5 melanoma. Moreover, the growth is -21.5% (active) in the experiment on UACC-62 melanoma, 22.6% with LOX IMVI melanoma and 15.6% with SK-MEL-28 melanoma.
In the case of `COc1cc(/C=C2\Oc3cc(OCC(=O)c4ccccc4)ccc3C2=O)cc(OC)c1OC`, the growth was 112% in the experiment with HT29 colon; 104% in the experiment on SNB-75 CNS; 118% in the experiment with SNB-19 CNS; 90.1% with U251 CNS; 85.2% in the experiment on PC-3 prostate; 98.7% with SK-MEL-5 melanoma. In addition, the growth in the experiment on UACC-62 melanoma was 96.7%; with LOX IMVI melanoma, 98.5%; with SK-MEL-28 melanoma it was 108%; in the experiment with SK-MEL-2 melanoma it was 122%.
With `Nc1c(C(=O)Nc2ccccc2)sc2nc3c(cc12)CCCC3`, the growth is 10.1% in the experiment with HT29 colon; 20.6% in the experiment with SNB-75 CNS; 64% in the experiment with SNB-19 CNS; 21.7% in the experiment on U251 CNS; 25.4% in the experiment with PC-3 prostate; 31.8% in the experiment on SK-MEL-5 melanoma. Besides, the growth in the experiment on UACC-62 melanoma was 47.8%; in the experiment with LOX IMVI melanoma it was 53.3%; with SK-MEL-28 melanoma, 56%; in the experiment with SK-MEL-2 melanoma, 51.5%.
With `CCOC(=O)C1CCc2c(ccc3ccccc23)N1CCC#N` (stereo not drawn), the growth is 100% in the experiment on HT29 colon; 74.2% in the experiment on SNB-75 CNS; 99% in the experiment on SNB-19 CNS; 89.7% in the experiment with U251 CNS; 84.9% in the experiment with PC-3 prostate; 89.2% with SK-MEL-5 melanoma. For the same molecule, the growth is 91% in the experiment on UACC-62 melanoma, 85.7% with LOX IMVI melanoma, 91.2% in the experiment with SK-MEL-28 melanoma and 134% in the experiment with SK-MEL-2 melanoma.
Take `NC1(C(=O)O)CSSC1`: the growth with HT29 colon is 90.7%; in the experiment on SNB-75 CNS, 40.8%; in the experiment with SNB-19 CNS, 36.4%; in the experiment with U251 CNS, 15.1%; in the experiment on PC-3 prostate, 79.1%; in the experiment on SK-MEL-5 melanoma it was 69.9%. Besides, the growth in the experiment on UACC-62 melanoma is 97.4%; in the experiment on LOX IMVI melanoma it was 32.2%; with SK-MEL-28 melanoma, 34.8%; with SK-MEL-2 melanoma, 111%.
In the case of `COc1ccc2nc3cc(Cl)ccc3c(NCCNCC(C)O)c2c1` (stereo not drawn), the growth in the experiment with HT29 colon is -37.7% (active); with SNB-75 CNS, 63.7%; with SNB-19 CNS, 34%; in the experiment with U251 CNS it was -8.32% (active); in the experiment on PC-3 prostate, 28.1%; in the experiment on SK-MEL-5 melanoma, 81%. The growth was 54.1% with UACC-62 melanoma, 14.5% with LOX IMVI melanoma, 54.7% in the experiment with SK-MEL-28 melanoma and 31.1% in the experiment with SK-MEL-2 melanoma.

Values taken from PubChem BioAssay (NCI).
